Results published in PubChem BioAssay AID652017 (The Scripps Research Institute Molecular Screening Center, 2013).
The whole screen tested about 370,000 compounds, of which about 3,800 (1%) were called active. Cut-off read from the data, not from the text of the source: active = activation above about 7.8%; inactive = the rest. What follows is part of a selection rich in actives, with near analogues and random picks from the rest.

Assay: SMARCA2 (BRM) function activators, primary screen, cell-based, luminescence, high throughput (AID 652017);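 note: 0% = vehicle wells and 100% = reference activator wells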
Conditions: MG213 cells, MMTV-luciferase reporter, dexamethasone, overnight; at 9.1 µM; stronger effect = higher value

activation, inactive:
CN1CCc2c(sc3c2c(NCc2ccco2)nc2nnnn23)C1 0.32%, Cc1ccc(F)c(NC(=O)CCOc2ccccc2C)c1 -0.21%, Cc1cccc(C)c1NC(=S)N(Cc1cccnc1)Cc1ccccc1Cl -5.44%, CCOc1ccc(-c2c(C)n([O-])c3c([n+]2=O)CCCC3)cc1 0.92%, C=CC[C@]12C[C@@]3(O[C@H](c4ccc(C(F)(F)F)cc4)N=C3C[C@H](c3ccc(OC)cc3)[C@H]1C)N(C1CCN(Cc3ccccc3)CC1)C2=O -1.14%, CCc1ccccc1NC(=O)CSc1nnc(-c2cccs2)o1 5.4%, O=C(CCCCCN1C(=O)C2C3C=CC(C3)C2C1=O)Nc1ccccc1 (stereo unspecified) -2.37%, O=C(CSc1nnc(-c2cccc(Cl)c2)n1Cc1ccco1)Nc1ccc(OCc2ccccc2)cc1 -5.35%, C[C@@H]1COc2cccc(N3CCCC3)c2S(=O)(=O)N1C -1.71%, O=C(CSc1c2c(nc3ccc(Cl)cc13)CCCC2)NCc1ccco1 3.79%, Cc1ccc2nnn(Cc3cccc(C(C)(C)C)c3O)c2c1 -2.51%, CC(C)CC(=O)Nc1nnc(S(=O)(=O)N(C)c2ccc(Cl)cc2)s1 1.27%, O=C1NC[C@H](Cc2ccc(O)cc2)N(C[C@@H]2CCCN2C[C@H](Cc2ccccc2)N2C[C@H](Cc3ccccc3)N(CC3CCCCC3)C(=O)C2=O)C1=O -2.98%, O=C(C[C@H]1CC[C@@H](NC(=O)c2ccncc2)[C@@H](CO)O1)NCC1CC1 -1.73%, O=S1(=O)c2c(cccc2N2CCCCC2)O[C@H](COCc2ccccc2)CN1C1CC1 -5.02%, O=C(Cn1ncc2c3ccccc3n(Cc3ccccc3)c2c1=O)NCc1ccccn1 -0.48%, Cn1c(=O)c2c(nc(N/N=C/c3cccs3)n2Cc2ccc(Br)cc2)n(C)c1=O -0.25%, COc1ccc(CN(CCN2CCOCC2)C(=O)c2ccc(C)cc2)cc1OC -0.94%, O=C(CCCCCN1C(=O)C2C3C=CC(C3)C2C1=O)Nc1ccccn1 (stereo unspecified) -1.58%, CCOC(=O)N1CCN(Cc2nc3cc(NC(=O)CC)ccc3n2CC)CC1 -1.94%, C#CCN([C@H](C(=O)OC)C(C)CC)S(=O)(=O)c1ccccc1Br (stereo partly specified) -1.68%, Cc1ccccc1CN1CCCCC(NC(=O)Nc2ccccc2F)C1=O (stereo unspecified) -2.59%, c1csc(-c2nnc(SCc3nc4ccccc4[nH]3)o2)c1 -0.75%, CC1CCN(C(=O)c2ccc3c(=O)n4c(nc3c2)CCCCC4)CC1 -1.07%, CCOC(=O)CNc1nc2ccccc2n2c(C)nnc12 -1.96%, CCS(=O)(=O)c1ccc2oc(SCC(=O)N3c4ccccc4CC3C)nc2c1 (stereo unspecified) 0.08%, COc1ccc2c(C(C)c3ccc(N)cc3)cn(C)c2c1 (stereo unspecified) -3.82%, Cc1ccc(S(=O)(=O)c2c[nH]c3ccc(C)cc3c2=O)cc1 -1.93%, COc1ccc(OCc2cc(C(=O)N3CCCC3)no2)c2ccccc12 5.22%, COc1ccc(CCNC(=O)CCNS(=O)(=O)c2cc(Br)cnc2N)cc1OC -1.13%, COc1ccc(-n2c(SCC(=O)Nc3ccc4c(c3)OCCO4)nnc2-c2ccc(Cl)cc2)cc1 -0.28%, O=C(Nc1cccc2c1CCCC2)c1ccc(F)cc1 -0.7%, COC1=C[C@H](C(=O)NCCNC(C)=O)[C@H](C)[C@@H](c2ccccc2)CC1=O -1.73%, Cc1cc(C)n(C(=O)CCNC(=O)c2ccccc2Cl)n1 0.01%, COc1nc(N=C(N)N)nc2c(C)cccc12 5.28%, CCOC(=O)c1cnc2sccn2c1=O -1.74%, CC(=O)n1cc([C@H]2C=C(C(=O)N3CCOCC3)O[C@@H](OCc3ccc(CO)cc3)C2)c2ccccc21 -0.72%, Nn1c(SCC(=O)N2c3ccccc3Sc3ccccc32)nnc1-c1n[nH]c2c1CCC2 -2.45%, O=S1(=O)c2c(cccc2N2CCSCC2)Oc2ccccc2CN1Cc1cn(Cc2ccc(F)cc2)nn1 -2.23%, CCOC(=O)c1c(NC(=S)SC)sc(C(=O)N2CCc3ccccc3C2)c1C -2.6%, O=C(CSc1nnc(-c2ccccn2)n1-c1ccccc1)Nc1ccc2cn[nH]c2c1 0.38%, Nc1nc(SCCOc2ccccc2)n[nH]1 -0.38%, O=C1CC[C@@H](COc2ccc3[nH]cc(-c4ccccc4)c3c2-c2ccccc2)N1 -2.62%, COc1ccc(C(=O)Nc2ccnn2C2CCN(Cc3ccncc3)CC2)cc1 -1.75%, CN(CC(=O)Nc1cccc(F)c1)C(=O)C1CSC2(C)CCC(=O)N12 (stereo unspecified) -0.29%, COc1ccc(N(CC(=O)Nc2ccc(C)cc2C)S(=O)(=O)c2ccccc2[N+](=O)[O-])c(OC)c1 -0.94%, COc1ccccc1CNS(=O)(=O)c1c(C)[nH]c(C)c1C(=O)N1CCCCC1 3.15%, CCOC(=O)C(=O)N(Cc1ccccc1)c1ccccc1C(=O)Nc1cc(OC)ccc1OC -5.19%, CC(C)n1c(NCc2c[nH]c3ccccc23)nc2ccccc21 -2.21%, CN1CCC[C@@H]1CCO[C@](C)(c1ccccc1)c1ccc(Cl)cc1 -5.64%, Cc1ccc(/C=N/NC(=O)COc2ccccc2-c2ccccc2)cc1 -0.77%, Nn1c(SCC(=O)Nc2cccc3ccccc23)nnc1-c1cc(-c2ccc(F)cc2)n[nH]1 -3.63%, CCOC(=O)c1nnn2c1nc(N1CCN(c3ccccc3)CC1)c1ccccc12 -2.86%, Cc1cc(=O)[nH]c(SCC(=O)Nc2ccc(F)cc2F)n1 -4.89%, Cc1ccc(NS(=O)(=O)c2ccc(C(C)C)cc2)cc1S(=O)(=O)N1CCOCC1 -0.94%, COc1ccc(CNS(=O)(=O)c2ccc(NC(=O)N3CCCCC3)cc2)cc1 -3.18%, Cn1cccc1C(=O)Nc1nccs1 1.12%, CCCCN(C)Cc1c(C)[nH]c2ccc(Cl)cc2c1=O -3.5%, NC(=O)c1oc2ccccc2c1NC(=O)CS(=O)(=O)c1ccccc1 -2.91%, CC(=O)N1CCc2cc(S(=O)(=O)NCCC(=O)N3CCCC3)ccc21 -4.7%, O=C(CNC(=O)c1cc2c(s1)CCC2)Nc1ccccc1Br 3.62%, COCOc1cccc(CN2CCC(C)(Oc3ccc(SC)cc3)C2)c1 (stereo unspecified) -2.3%, O=C(NCc1ccccc1Cl)C1CCCO1 (stereo unspecified) -4.52%, CCOC(=O)c1nnn(CC(=O)Nc2cccc(F)c2)c1C(=O)OCC -2.09%, Cc1c(C(=O)Nc2cccc(-c3nnc4n3CCCCC4)c2)oc2ccccc12 -1.34%, O=C(CSc1nnc(-c2ccccc2)n1Cc1ccco1)Nc1ccccc1-c1ccccc1 -7.03%, O=C(NCc1ccc(Cl)cc1)C1CCCN(c2nc3ccccc3o2)C1 (stereo unspecified) -7.39%, CC(=O)Nc1cc(-c2ccc(N3CCN(C)CC3)cc2)cn2c(-c3cccc(C(=O)N(C)C)c3)cnc12 5.35%, O=C(NCCCn1ccnc1)c1cc2c(s1)CCCC2 -1.02%, CN1[C@H](Cc2ccccc2)COc2cccc(N3CCSCC3)c2S1(=O)=O 0.97%, COc1ccc(Cl)cc1C(=O)NNC(=O)c1nc2nc(C)cc(C)n2n1 -0.45%, COc1ccc(-c2cc(NC=O)c3ncc(-c4cccc(C(=O)N(C)C)c4)n3c2)c(OC)c1 -4.41%, COc1cccc(N(C)C(=O)[C@@H](C)[C@@H](O)c2ccc3ccccc3c2)c1 -2.05%, O=C(CSc1ncnc2c1nnn2Cc1ccc(F)cc1)NC1CCCC1 -2.99%, CCOc1ccc(OCc2cccc(C(=O)N(CC)CC)c2)cc1 6.12%, CCCCn1c(N)c(N(CC(C)C)C(=O)c2cccc(S(=O)(=O)N3CC(C)OC(C)C3)c2)c(=O)[nH]c1=O (stereo unspecified) -0.77%, O=C(CSc1ccc(-c2cccs2)nn1)Nc1ccccc1F -0.22%, Cc1ccc(-c2nc(C3CCCN(S(=O)(=O)c4ccc(Br)s4)C3)no2)cc1 (stereo unspecified) -5.3%

activation, active:
Cc1ccc(Nc2nc(Cl)c(C=O)s2)cc1 8.44%, CCC(=O)NC(=Nc1nc2ccccc2s1)NC(=O)CC 7.9%, Cc1ccc(N/C=C/C(=O)c2ccccc2)cc1C 14.5%, O=c1c2c(nc3n1CCCCC3)sc1c(O)cccc12 10.3%, Cc1ccc(C(=O)NNC(=O)c2cccs2)cc1 9.31%, COc1cccc(C(=O)Nc2cc3c(cc2Br)OCCCO3)c1 11%, Cc1nc(-c2nnc(SCC(=O)Nc3cc(C(F)(F)F)cc(C(F)(F)F)c3)n2C)cs1 8.28%, CCC(C)N(C)C1CCN(C(=S)Nc2ccc(OC)cc2)CC1 (stereo unspecified) 8.91%, COc1ccc(/C=C/C(=O)Nc2ccc(C34CC5CC(CC(O)(C5)C3)C4)cc2)cc1OC 9.95%, CN(C)CCNC(=O)c1cccc(-c2cnc3c(NC=O)cc(-c4cccc(C(F)(F)F)c4)cn23)c1 21.3%, CCOC(=O)c1sc2nc(CSc3ccccc3)[nH]c(=O)c2c1C 9.98%, Cc1cc(OC(=O)c2ccccc2)c([N+](=O)[O-])c(=O)[nH]1 7.86%, Cc1ccc(C(=O)CSc2ccccc2C(=O)O)cc1 9.24%, CCNC(=S)N1CCN(c2ncccn2)CC1 8.35%, Cc1c(N=Nc2ccc(N(C)C)cc2)c(=O)n(-c2ccccc2)n1C 7.84%, COc1cccc(C(=O)Nc2nc3ccc(S(C)(=O)=O)cc3s2)c1 8.68%, CN1CCN(CCCNC(=O)c2ccc(/C=C3\Oc4ccccc4N(Cc4ccc(Cl)cc4)C3=O)cc2)CC1 10.6%, CC1(C(=O)NS(=O)(=O)C2CC2)CCCN(C(=O)CSc2ccccc2)C1 (stereo unspecified) 10.6%
